The record followed here is PubChem BioAssay (Tox21).

In experiment [1] the target is Cytochrome P450 2D6 (Homo sapiens) (UniProt P10635). In words: Cytochrome P450 Family 2 Subfamily D Member 6 (CYP2D6) small molecule antagonists: luciferase reporter qHTS assay (AID 1671196). Further: nearly all actives have a fitted effect of over 50% in size. Particulars: P450-Glo CYP2D6 enzyme assay, luciferin luminescence, 1 h; series mostly up to 115 µM. The procedure, abridged: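 Test chemicals meet CYP2D6 plus proluciferin substrate (10 min, RT); NADPH regenerating solution then drives turnover for 1 h. Detection reagent halts the reaction; luminescence measured after 20 min.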
Chain of Cytochrome P450 2D6 (Homo sapiens) (P10635 whole entry, looked up): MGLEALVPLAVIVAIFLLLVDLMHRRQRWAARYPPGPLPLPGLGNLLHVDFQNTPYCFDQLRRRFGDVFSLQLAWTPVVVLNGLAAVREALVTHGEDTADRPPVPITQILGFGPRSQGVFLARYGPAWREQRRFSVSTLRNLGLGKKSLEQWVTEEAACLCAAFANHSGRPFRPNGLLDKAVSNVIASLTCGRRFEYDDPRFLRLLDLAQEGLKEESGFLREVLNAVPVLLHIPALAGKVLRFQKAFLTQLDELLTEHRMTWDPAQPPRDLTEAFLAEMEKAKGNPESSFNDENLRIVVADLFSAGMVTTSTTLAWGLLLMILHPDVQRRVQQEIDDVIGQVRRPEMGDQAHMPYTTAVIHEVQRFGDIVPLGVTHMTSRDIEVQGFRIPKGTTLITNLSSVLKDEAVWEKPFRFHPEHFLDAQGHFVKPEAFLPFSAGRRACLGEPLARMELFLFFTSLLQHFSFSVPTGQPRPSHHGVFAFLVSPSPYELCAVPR
For orientation: Reporter assays use an easily measured gene product as a stand-in for the process of interest.

In experiment [2] the target is Cytochrome P450 2C19 (Homo sapiens) (UniProt P33261). In words: Cytochrome P450 Family 2 Subfamily C Member 19 (CYP2C19) small molecule antagonists: luciferase reporter qHTS assay (AID 1671197). Further: nearly all actives have a fitted effect of over 65% in size. Particulars: P450-Glo CYP2C19 enzyme, luciferin luminescence, 1 h; series mostly up to 115 µM. An outline of the steps: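 Luminescent readout of CYP2C19 activity: luciferin product detected 20 min after adding detection reagent. Before that, compound and enzyme-substrate mix preincubated 10 min at room temperature; NADPH-regenerating system started a 1 h, 37C reaction. Ketoconazole as positive control.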
Chain of Cytochrome P450 2C19 (Homo sapiens) (P33261 whole entry, looked up): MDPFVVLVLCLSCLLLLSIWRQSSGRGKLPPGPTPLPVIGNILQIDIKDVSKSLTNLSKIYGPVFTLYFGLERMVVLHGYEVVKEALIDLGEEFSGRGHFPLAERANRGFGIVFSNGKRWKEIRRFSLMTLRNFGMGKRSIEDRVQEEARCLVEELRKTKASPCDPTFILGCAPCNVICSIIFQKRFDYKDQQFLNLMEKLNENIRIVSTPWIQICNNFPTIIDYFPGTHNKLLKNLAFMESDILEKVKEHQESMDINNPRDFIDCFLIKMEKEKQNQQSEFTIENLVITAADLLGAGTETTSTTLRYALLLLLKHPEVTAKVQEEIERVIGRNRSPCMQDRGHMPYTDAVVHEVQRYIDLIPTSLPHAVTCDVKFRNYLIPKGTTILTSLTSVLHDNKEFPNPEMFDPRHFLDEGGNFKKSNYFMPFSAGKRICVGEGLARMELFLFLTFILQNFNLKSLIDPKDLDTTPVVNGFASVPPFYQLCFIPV

For experiment [3], the target named is Voltage-gated inwardly rectifying potassium channel KCNH2 (Homo sapiens) (UniProt Q12809). The experiment can be described thus: Human Ether-a-go-go-Related Gene (hERG) channel small molecule antagonists: fluorescence cell-based qHTS assay (AID 1671200). Further: nearly all actives have a fitted effect of over 50% in size.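 On activity change, negative = inhibition: hERG-expressing U2OS cells given a thallium stimulus after FluxOR II dye loading.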 To be noted: hERG-U2OS cells, FluxOR thallium flux fluorescence; series mostly up to 76.8 µM. The procedure, abridged: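 Cell line hERG-U2OS; dye FluxOR II, 1 h RT dark; Tl+ stimulus; ex 480/em 540 nm, read each second for 2 min.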
Chain of Voltage-gated inwardly rectifying potassium channel KCNH2 (Homo sapiens) (Q12809 whole entry, looked up): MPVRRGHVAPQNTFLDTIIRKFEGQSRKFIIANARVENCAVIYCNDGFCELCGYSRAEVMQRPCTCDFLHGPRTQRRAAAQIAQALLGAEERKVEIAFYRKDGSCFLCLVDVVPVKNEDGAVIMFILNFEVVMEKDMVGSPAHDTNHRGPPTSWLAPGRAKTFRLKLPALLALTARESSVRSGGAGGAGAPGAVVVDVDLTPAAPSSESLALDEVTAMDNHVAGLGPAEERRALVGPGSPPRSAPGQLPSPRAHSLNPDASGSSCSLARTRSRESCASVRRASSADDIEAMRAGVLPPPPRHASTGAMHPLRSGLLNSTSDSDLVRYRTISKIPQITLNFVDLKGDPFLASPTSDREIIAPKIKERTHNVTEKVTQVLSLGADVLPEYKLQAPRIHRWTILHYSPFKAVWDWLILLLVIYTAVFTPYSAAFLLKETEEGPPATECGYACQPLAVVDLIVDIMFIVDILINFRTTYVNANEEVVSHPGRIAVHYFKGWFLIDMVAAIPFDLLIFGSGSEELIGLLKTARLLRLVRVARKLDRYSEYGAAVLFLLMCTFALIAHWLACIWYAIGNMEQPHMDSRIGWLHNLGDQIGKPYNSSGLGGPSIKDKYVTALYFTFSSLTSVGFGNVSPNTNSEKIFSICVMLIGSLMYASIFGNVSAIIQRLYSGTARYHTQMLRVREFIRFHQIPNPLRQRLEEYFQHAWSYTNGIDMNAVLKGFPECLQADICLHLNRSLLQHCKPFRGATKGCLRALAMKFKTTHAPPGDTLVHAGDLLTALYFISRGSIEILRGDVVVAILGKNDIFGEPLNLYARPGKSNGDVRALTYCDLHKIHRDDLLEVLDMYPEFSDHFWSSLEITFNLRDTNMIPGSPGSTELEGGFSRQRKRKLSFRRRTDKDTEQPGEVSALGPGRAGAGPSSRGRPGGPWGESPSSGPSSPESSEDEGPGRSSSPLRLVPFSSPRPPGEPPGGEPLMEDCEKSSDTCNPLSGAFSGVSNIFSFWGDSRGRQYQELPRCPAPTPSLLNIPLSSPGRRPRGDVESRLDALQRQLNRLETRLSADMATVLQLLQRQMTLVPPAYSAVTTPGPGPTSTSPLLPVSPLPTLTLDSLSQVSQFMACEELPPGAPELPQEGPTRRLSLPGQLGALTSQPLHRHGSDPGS
Background: hERG is a cardiac potassium channel; its block is linked to QT prolongation.

In experiment [4] the target is Cytochrome P450 3A4 (Homo sapiens) (UniProt P08684). The experiment can be described thus: Cytochrome P450 Family 3 Subfamily A Member 4 (CYP3A4) small molecule antagonists: luciferase reporter qHTS assay (AID 1671201). Further: nearly all actives have a fitted effect of over 50% in size. Particulars: P450-Glo CYP3A4 enzyme, luciferin luminescence, 1 h; series mostly up to 115 µM. An outline of the steps: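 Room-temperature assay throughout: 10 min compound–enzyme/substrate preincubation, 1 h reaction after NADPH regeneration solution, 20 min detection. Luciferin formed from proluciferin substrate is quantified by luminescence.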
Chain of Cytochrome P450 3A4 (Homo sapiens) (P08684 whole entry, looked up): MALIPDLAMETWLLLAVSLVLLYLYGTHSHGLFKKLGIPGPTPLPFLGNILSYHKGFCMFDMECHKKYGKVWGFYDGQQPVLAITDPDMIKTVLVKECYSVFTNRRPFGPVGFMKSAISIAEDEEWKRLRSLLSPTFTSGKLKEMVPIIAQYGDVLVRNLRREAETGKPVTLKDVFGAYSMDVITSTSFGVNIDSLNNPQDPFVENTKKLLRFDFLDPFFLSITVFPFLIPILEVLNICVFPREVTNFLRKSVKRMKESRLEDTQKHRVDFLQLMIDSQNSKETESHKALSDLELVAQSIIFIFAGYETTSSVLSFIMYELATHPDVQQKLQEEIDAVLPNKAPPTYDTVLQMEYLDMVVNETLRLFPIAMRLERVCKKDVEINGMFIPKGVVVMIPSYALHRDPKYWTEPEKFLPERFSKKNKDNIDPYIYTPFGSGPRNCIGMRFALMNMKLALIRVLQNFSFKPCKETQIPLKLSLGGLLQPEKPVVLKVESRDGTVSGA

Experiment [5] deals with Cytochrome P450 1A2 (Homo sapiens) (UniProt P05177). In words: Cytochrome P450 Family 1 Subfamily A Member 2 (CYP1A2) small molecule antagonists: luciferase reporter qHTS assay (AID 1671199). Further: nearly all actives have a fitted effect of over 50% in size. Particulars: P450-Glo CYP1A2 enzyme, luciferin luminescence, 1 h; series mostly up to 115 µM. An outline of the steps: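 Steps: enzyme-substrate mix dispensed; test compounds and furafylline control pinned in; 10 min room temperature; NADPH regeneration solution added, 1 h; reaction stopped with luciferin detection reagent; luminescence read after 20 min.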
Chain of Cytochrome P450 1A2 (Homo sapiens) (P05177 whole entry, looked up): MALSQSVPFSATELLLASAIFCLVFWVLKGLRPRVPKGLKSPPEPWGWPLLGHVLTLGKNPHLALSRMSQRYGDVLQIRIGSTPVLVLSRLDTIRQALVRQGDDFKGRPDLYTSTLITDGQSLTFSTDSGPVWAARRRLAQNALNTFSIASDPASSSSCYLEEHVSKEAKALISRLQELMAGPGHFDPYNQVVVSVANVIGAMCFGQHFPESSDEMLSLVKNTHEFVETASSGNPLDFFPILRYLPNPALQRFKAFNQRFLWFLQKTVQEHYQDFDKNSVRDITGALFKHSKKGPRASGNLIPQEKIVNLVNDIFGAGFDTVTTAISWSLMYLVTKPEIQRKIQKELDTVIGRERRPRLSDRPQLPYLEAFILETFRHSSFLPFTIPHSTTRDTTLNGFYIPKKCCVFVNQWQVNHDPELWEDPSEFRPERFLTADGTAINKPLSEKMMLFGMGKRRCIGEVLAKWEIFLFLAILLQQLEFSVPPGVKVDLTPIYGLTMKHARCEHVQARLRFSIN

Experiment [6] addresses Cytochrome P450 2C9 (Homo sapiens) (UniProt P11712). In words: Cytochrome P450 Family 2 Subfamily C Member 9 (CYP2C9) small molecule antagonists: luciferase reporter qHTS assay (AID 1671198). Further: nearly all actives have a fitted effect of over 50% in size. Particulars: P450-Glo CYP2C9 enzyme assay, luciferin luminescence; series mostly up to 115 µM. The procedure, abridged:
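CYP2C9 activity was measured with a P450-Glo proluciferin substrate. Enzyme–substrate mix was held with compound for 10 min at room temperature, then NADPH regeneration solution was added for 1 h at 37C. Luciferin product was read as luminescence.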

Each structure is given as a SMILES string. Records with an inconclusive call do not appear. Unmarked numbers belong to inactive results. Calls of active or inactive are those of the source. The call rests on the fitted dose curve; in most records, active means well fitted curve in the direction sought with a large enough effect in the repeat runs; inconclusive means weak or mixed curves; inactive means no such curve, though single readings can be large; an effect the other way counts as inactive or inconclusive.
On the % scale 0 is the no-effect control and ±100 the full control effect; potency means the concentration at half of the fitted maximal effect.

Chain of Cytochrome P450 2C9 (Homo sapiens) (P11712 whole entry, looked up): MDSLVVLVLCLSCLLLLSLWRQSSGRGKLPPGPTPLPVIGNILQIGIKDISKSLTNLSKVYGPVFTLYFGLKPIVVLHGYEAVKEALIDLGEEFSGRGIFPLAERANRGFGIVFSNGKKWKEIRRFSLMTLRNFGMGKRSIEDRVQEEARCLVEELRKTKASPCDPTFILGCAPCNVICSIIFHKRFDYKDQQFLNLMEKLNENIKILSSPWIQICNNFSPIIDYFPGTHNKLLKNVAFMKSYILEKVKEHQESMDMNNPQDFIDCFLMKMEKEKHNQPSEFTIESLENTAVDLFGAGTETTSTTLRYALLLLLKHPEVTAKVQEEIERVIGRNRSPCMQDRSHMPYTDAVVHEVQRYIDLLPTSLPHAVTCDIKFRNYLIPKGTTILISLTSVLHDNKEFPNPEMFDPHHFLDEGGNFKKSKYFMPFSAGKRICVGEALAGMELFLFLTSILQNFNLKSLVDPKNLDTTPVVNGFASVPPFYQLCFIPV

With `Cc1c(Nc2ncccc2C(=O)O)cccc1C(F)(F)F`, the Potency entry in experiment [1], in experiment [2], in experiment [3] and in experiment [4] was “inactive” throughout.

With `O=C1c2ccccc2C(=O)C1c1ccc2cc(S(=O)(=O)O)cc(S(=O)(=O)O)c2n1`, the Potency entry in experiment [1] and in experiment [3] was “inactive” throughout. Besides, the Potency in experiment [5] is 43.2 µM (active).

For the compound `Cc1c(-c2cccnc2)c2ccccc2n1CCCCC(=O)O`, the Potency result in experiment [1] and in experiment [3] was “inactive” throughout. Also, the Potency in experiment [6] was 31.7 µM (active); in experiment [4], 5.03 µM (active).

Turning to `CCC(C(=O)O)c1ccc(N2Cc3ccccc3C2=O)cc1` (centres undefined), the Potency was 15.5 µM (active) in experiment [1] and 21.9 µM (active) in experiment [2]. Also, the Potency result in experiment [3] and in experiment [4] was “inactive” throughout.

As to `S=c1[nH][nH]c(=S)s1`, the Potency is 22.4 µM (active) in experiment [2] and 20 µM (active) in experiment [6]. In addition, the Potency result in experiment [3] and in experiment [4] was “inactive” each time.

For the compound `CC(Cc1ccccc1)(NC(=O)CN)c1ccccc1` (centres undefined), the Potency entry in experiment [3] was “inactive”.

Take `Nc1ccc(-c2ccc(F)cc2)cc1`: the Potency in experiment [2] is 8.94 µM (active); in experiment [6], 14.2 µM (active); in experiment [5], 0.502 µM (active); in experiment [4], 11.2 µM (active). In experiment [3], the Potency result was “inactive”.

As to `Clc1cccc(C(c2ccc3nc[nH]c3c2)n2ccnc2)c1` (centres undefined), the Potency was 2.75 µM (active) in experiment [2] and 8.71 µM (active) in experiment [6]. Also, the Potency result in experiment [3] was “inactive”.

Take `CCOc1cc(OCC)c(C(C)=O)cc1OCC`: the results for the Potency in experiment [2], in experiment [5] and in experiment [4] were 69.8 µM (active), 1.11 µM (active) and 35 µM (active), respectively. The Potency entry in experiment [3] is “inactive”.

In the case of `O=C1c2ccccc2C(=O)c2c1ccc(O)c2O`, the Potency result in experiment [2], in experiment [3] and in experiment [4] was “inactive” in each case. For the same compound, in experiment [5], the Potency was 25.7 µM (active).

For the compound `O=c1[nH]nc(-c2ccc([N+](=O)[O-])o2)o1`, the values for the Potency in experiment [2] and in experiment [5] were 79.6 µM (active) and 31.7 µM (active), respectively. Also, the Potency entry in experiment [3] and in experiment [4] was “inactive” each time.

With `CCCCCCCCNC`, the Potency in experiment [2] was 22.4 µM (active). In addition, the Potency result in experiment [5], in experiment [3] and in experiment [4] was “inactive” throughout.

Regarding `CC(=O)Nc1cccc(N)c1`, the Potency in experiment [2] was 57.2 µM (active). Further, in experiment [3], the Potency entry was “inactive”.

For the compound `O=[N+]([O-])c1ccc(Cl)cc1Cl`, the Potency entry in experiment [2], in experiment [6] and in experiment [3] was “inactive” throughout.

As to `CC(C(=O)O)c1ccc(/C=C2\CCCCC2=O)cc1` (centres undefined), the Potency result in experiment [6], in experiment [5] and in experiment [3] was “inactive” each time.

Turning to `O=S(=O)(O)c1cc(Cl)c(Cl)cc1Cl`, the Potency entry in experiment [2], in experiment [3] and in experiment [4] was “inactive” in each case. Moreover, the Potency in experiment [6] was 31.7 µM (active).

For the compound `O=C(O)c1ccncc1`, in experiment [3], the Potency entry was “inactive”.

`CC(=O)Nc1ccccc1O`: the Potency entry in experiment [3] is “inactive”.

As for `C=C[Si](OCC)(OCC)OCC`, the Potency entry in experiment [3] was “inactive”.

Turning to `CC(C)(O)C(=O)O`, the Potency result in experiment [2], in experiment [6], in experiment [3] and in experiment [4] was “inactive” throughout.

As for `Nc1ncnc2c1ncn2[C@@H]1O[C@H](CO)[C@@H](O)[C@H]1O`, the Potency entry in experiment [3] was “inactive”.

As to `CC[C@H](NC(C)C)[C@H](O)c1ccc(O)c2[nH]c(=O)ccc12`, the Potency entry in experiment [2], in experiment [6], in experiment [5], in experiment [3] and in experiment [4] was “inactive” each time.

As for `Cc1cc(N)n(-c2ccccc2)n1`, the Potency was 28.3 µM (active) in experiment [2] and 39.9 µM (active) in experiment [5]. In addition, the Potency entry in experiment [3] and in experiment [4] was “inactive” each time.

With `CCC(C)C1N=C(C)C(C)S1` (centres undefined), the Potency is 39.9 µM (active) in experiment [2], 39.9 µM (active) in experiment [6] and 25.2 µM (active) in experiment [4]. Also, the Potency entry in experiment [3] is “inactive”.

As to `O=Cc1ccc([N+](=O)[O-])cc1`, the Potency result in experiment [3] was “inactive”.

Consider `CCN(CCCCOC(=O)c1ccc(OC)c(OC)c1)C(C)Cc1ccc(OC)cc1` (centres undefined), for which the Potency entry in experiment [6] was “inactive”. In experiment [3], the Potency was 3.38 µM (active).

For `Nc1ccc(C(=O)Oc2ccccc2)c(O)c1`, the figures for the Potency in experiment [6] and in experiment [5] were 27.5 µM (active) and 11.5 µM (active), respectively. The Potency result in experiment [3] is “inactive”.

On to `CC(C)(Cc1c[nH]c2ccccc12)NCC(O)COc1ccccc1C#N` (centres undefined), for which the Potency entry in experiment [2] and in experiment [4] was “inactive” throughout. For the same compound, the Potency in experiment [3] is 8.49 µM (active).

Consider `O=C(O)c1ccc2cc(O)ccc2c1`, for which the Potency result in experiment [6], in experiment [5], in experiment [3] and in experiment [4] was “inactive” throughout.

For `Nc1ccccc1Nc1ccccc1`, the Potency entry in experiment [3] was “inactive”. Moreover, the Potency in experiment [4] is 31.8 µM (active).

For `OCCc1ccncc1`, the Potency was 22.4 µM (active) in experiment [5] and 28.3 µM (active) in experiment [4]. Moreover, the Potency result in experiment [3] was “inactive”.

On to `CCc1c(C)[nH]c2c1C(=O)C(CN1CCOCC1)CC2` (centres undefined), for which the Potency entry in experiment [5] and in experiment [3] was “inactive” in each case.

For `[O-][n+]1ccc(Cl)cc1`, the Potency result in experiment [6], in experiment [5], in experiment [3] and in experiment [4] was “inactive” each time.

Regarding `FC(F)(Cl)C(F)(Cl)Cl`, the Potency entry in experiment [2], in experiment [6], in experiment [3] and in experiment [4] was “inactive” each time.

In the case of `CCCCCCCCCCCCCCCCN`, the Potency entry in experiment [6], in experiment [3] and in experiment [4] was “inactive” in each case.

Consider `CCOc1ccc(NC(C)=O)cc1N`, for which the values for the Potency in experiment [2] and in experiment [5] were 36.1 µM (active) and 16.1 µM (active), respectively. Further, the Potency entry in experiment [3] was “inactive”.

With `O=C(OCCOCCOCCOC(=O)c1ccccc1)c1ccccc1`, the Potency was 20 µM (active) in experiment [2] and 17.8 µM (active) in experiment [5]. Moreover, the Potency result in experiment [6], in experiment [3] and in experiment [4] was “inactive” in each case.

For `CC1=CC(=C(c2ccc(N)cc2)c2ccc(N)cc2)C=CC1=N`, in experiment [3], the activity change, negative = inhibition was -5.88% [at 6.97 µM]. Moreover, the Potency in experiment [4] is 2.86 µM (active).

`CCc1ccc2c(c1)C(=O)c1ccccc1C2=O`: the Potency in experiment [2] was 11.2 µM (active); in experiment [6], 10 µM (active); in experiment [5], 2.24 µM (active); in experiment [4], 17.8 µM (active).

For `COC(=O)Cc1cccc2ccccc12`, the Potency in experiment [2] is 79.6 µM (active). Further, the Potency result in experiment [6], in experiment [3] and in experiment [4] was “inactive” each time.

For `O=C(Nc1ccccc1)c1cc([N+](=O)[O-])ccc1Cl`, the Potency in experiment [2] was 22.4 µM (active); in experiment [6] it was 31.7 µM (active); in experiment [5], 7.96 µM (active); in experiment [4], 35.6 µM (active). For the same compound, the Potency entry in experiment [3] was “inactive”.

Take `CCOCCn1c(N2CCCN(C)CC2)nc2ccccc21`: the Potency entry in experiment [2] and in experiment [5] was “inactive” in each case. Besides, the Potency in experiment [3] is 7.56 µM (active).

Consider `COC(=O)c1cc(Cl)ccc1[N+](=O)[O-]`, for which the Potency in experiment [2] is 79.6 µM (active); in experiment [5], 7.96 µM (active). Also, the Potency result in experiment [6], in experiment [3] and in experiment [4] was “inactive” in each case.
